Experimental data: a collection of fitness landscapes (doi:10.1016/j.celrep.2020.107928)
Over roughly 81,000 sequences, “one-hybrid fitness for binding NBS DNA” has its median near -0.1; the highest 2% begin near 0.36. What follows is part of a selection rich in the highest values, with near analogues and random picks from the rest.

B1: Caulobacter ParB omega fusion; a variant is named by its letters at X, in order, B8GW30 (parent)
chain: MESVVVGEPGMSEGRRGLGRGLSALLGEVDAAPAQAPGEQLGGSREAPIEILQRNPDQPRRTFREEDLEDLSNSIREKGVLQPILVRPSPDTAGEYQIVAGERAWRAAQRAGLKTVPIMVRELDDLAVLEIGIIENVQRADLNVLEEALSYKVLMEKFERTQENIAQTIGKSXSHVANXMRLLXLPDEVQSYLVSGELTAXHARAIAAAADPVALAKQIIEGGLSVRETEALARKAPNLSAGKSKGGRPPRVKDTDTQALESDLSSVLGLDVSIDHRGSTGTLTITYATLEQLDDLCNRLTRGI

Variants of: B1
Assay: one-hybrid fitness for binding NBS DNA (the Noc-binding site; scaled: cognate 1, non-cognate 0); higher = stronger binding
Settings: with NBS DNA site
Summary of the method: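 Values were rescaled so that cognate is 1 and non-cognate is 0. Each is a fitness, the log change in a variant's read ratio to wild type from Illumina reads of plasmids before and after selection, with three replicate libraries pooled and variants under 10 reads dropped. Selection of the Caulobacter ParB libraries, four specificity codons randomised, used E. coli USO with a HIS3 reporter, site 19 bp from the promoter, on M9-minus-histidine with 0.1 mM IPTG and 5 mM 3-AT for 48 hours at 37°C.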

one-hybrid fitness for binding NBS DNA, 0.201:
RLNH

one-hybrid fitness for binding NBS DNA, 0.51:
QKMR

one-hybrid fitness for binding NBS DNA, 0.294:
RRPH

one-hybrid fitness for binding NBS DNA, 0.436:
RRYH

one-hybrid fitness for binding NBS DNA, 0.646:
QKTR

one-hybrid fitness for binding NBS DNA, 0.23:
RLWT
RLIT

one-hybrid fitness for binding NBS DNA, 0.523:
QMMR

one-hybrid fitness for binding NBS DNA, 0.389:
RLGT

one-hybrid fitness for binding NBS DNA, 0.45:
QAMR

one-hybrid fitness for binding NBS DNA, 1.01:
QRTR

one-hybrid fitness for binding NBS DNA, 0.296:
RREH

one-hybrid fitness for binding NBS DNA, 0.808:
RRRH

one-hybrid fitness for binding NBS DNA, 0.33:
QKWS

one-hybrid fitness for binding NBS DNA, 0.437:
RLHT
QLMR

one-hybrid fitness for binding NBS DNA, 0.512:
QHMR

one-hybrid fitness for binding NBS DNA, 0.236:
RLVT

one-hybrid fitness for binding NBS DNA, 0.462:
QKWR
RLQT

one-hybrid fitness for binding NBS DNA, 0.656:
QTMR

one-hybrid fitness for binding NBS DNA, 0.257:
QVTS

one-hybrid fitness for binding NBS DNA, 0.46:
RCRH
RLST

one-hybrid fitness for binding NBS DNA, 0.528:
RLNT

one-hybrid fitness for binding NBS DNA, 0.971:
QRMR

one-hybrid fitness for binding NBS DNA, 0.396:
RLCT

one-hybrid fitness for binding NBS DNA, 0.38:
QYRC
QVTR

one-hybrid fitness for binding NBS DNA, 0.589:
QCMR

one-hybrid fitness for binding NBS DNA, 0.25:
RRRL
QRMF

one-hybrid fitness for binding NBS DNA, 0.456:
QSMR

one-hybrid fitness for binding NBS DNA, 0.507:
QATR

one-hybrid fitness for binding NBS DNA, 0.241:
QKTH

one-hybrid fitness for binding NBS DNA, 0.337:
RLLT

one-hybrid fitness for binding NBS DNA, 0.281:
RSCT

one-hybrid fitness for binding NBS DNA, 0.417:
QITR

one-hybrid fitness for binding NBS DNA, 0.39:
RCCT

one-hybrid fitness for binding NBS DNA, 0.371:
QYKC

one-hybrid fitness for binding NBS DNA, 0.657:
RLRT

one-hybrid fitness for binding NBS DNA, 0.391:
RLYT

one-hybrid fitness for binding NBS DNA, 0.531:
RTCT
QSTR

one-hybrid fitness for binding NBS DNA, 0.487:
QLTR

one-hybrid fitness for binding NBS DNA, 0.637:
QCTR

one-hybrid fitness for binding NBS DNA, 0.794:
QTTR

one-hybrid fitness for binding NBS DNA, 0.405:
QKWD
EMMK

one-hybrid fitness for binding NBS DNA, 0.49:
QCWR

one-hybrid fitness for binding NBS DNA, ≤ 0.2:
DILR
RKCV
QAWY
QKWY
QKWF
QPWR
QKWM
SITS
LTLV
SPPA
RPRH
SHTT
VASP
SECF
NISL
QYVC
QYDC
QYNC
QYYC
MESV
SGNS
GITD
RVSA
RLCP
RLCH
RLPT
RLGC
RMCF
RLGM
RMCL
APPM
YKNV
MWIF
QMEK
LNIR
FVCG
LKHR
RTCC
RLSP
RTCK
RLHY
RLHN
RLSH
FWLT
PFLT
THKK
QSNE
SMHG
TFYD
RPCT
RLQN
RLQD
RLDT
RLKP
KERP
SPFL
PQIR
QSHW
AERM
QAMN
QSMH
EMMS
EMMN
QTMC
QSMN
LIRV
RMDQ
VSTS
CNRT
IWRR
PMRP
TVTG
HFAM
DPVR
CHNI
QPMR
QMML
QKMC
QMMD
QKMK
TRYK
DMET
PFSA
KETI
TMKT
FTAV
TYAQ
DFDS
QHMD
QHMH
QLMD
QLMP
PNHV
LLMW
LSGP
QATN
QITH
QITP
QMTN
QVTD
QMTP
QATP
AEVC
LDTD
DQQR
PSGT
DSIE
WSFT
GPRS
PFKM
QQPY
QKTK
QSTD
QTTF
QHTD
QSTP
QHTH
HRSV
ENSS
DMPS
GDPL
ACNS
TMDS
PAFY
QPEV
IHVS
GGTE
HVRY
NRTR
QLTN
DRTR
QLTD
QPTR

one-hybrid fitness for binding NBS DNA, 0.242:
QTTQ

one-hybrid fitness for binding NBS DNA, 0.223:
QNTR

one-hybrid fitness for binding NBS DNA, 0.334:
QRMM

one-hybrid fitness for binding NBS DNA, 0.366:
RMCT

one-hybrid fitness for binding NBS DNA, 0.232:
QTMY

one-hybrid fitness for binding NBS DNA, 0.568:
QMTR

one-hybrid fitness for binding NBS DNA, 0.335:
RSRH

one-hybrid fitness for binding NBS DNA, 0.644:
RLKT

one-hybrid fitness for binding NBS DNA, 0.266:
RLLS

one-hybrid fitness for binding NBS DNA, 0.527:
QHTR

one-hybrid fitness for binding NBS DNA, 0.348:
QAWR
QIMR

one-hybrid fitness for binding NBS DNA, 0.219:
RRRE
QAMH
